# According to PubChem BioAssay AID1053119 (Broad Institute, 2014):
# Measured potencies and affinities stand elsewhere. Records with an inconclusive call do not appear. The source made the active and inactive calls.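 The calls were made as follows: active = signal loss from cell killing with fitted potency at or below twice the top valid dose; inconclusive = flat drop of 30 to 70%, or unreliable curve fit; inactive = opposite direction, flat within 30%, or weaker potency.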
# Experiment: viability loss in A549 lung cancer cells – cell-based, cherry-picks, 26 µM top dose, cytotoxicity control, dose response (AID 1053119);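 also: 0% = neutral control wells and -100% = 10 µM mitoxantrone wells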
# Details: CellTiter-Glo ATP luminescence, 72 h; series mostly up to 26 µM; activity change, negative = cytotoxicity: at the top concentration
row,Structure (SMILES),"activity change, negative = cytotoxicity"
1,O=C(Nc1ccccc1F)N1C[C@H]2[C@@H](c3ccccc31)[C@H](CO)N2C(=O)C1CC1,1.68% (inactive)
2,COc1cccc(CN2CCN(C(=O)c3ccc(-c4ccccc4)cc3)CC2)c1OC,4.35% (inactive)
3,C[C@@H]1CN([C@H](C)CO)C(=O)c2cc(-c3ccccc3)cnc2O[C@H]1CN(C)Cc1ccccc1,-7.15% (inactive)
4,CCc1nc2c(OCCc3cccc(OC)c3)cccn2c1N(C)C(=O)c1ccc(C)cc1,-7.35% (inactive)
5,C[C@H](O)C#Cc1ccc2c(c1)O[C@H](CN(C)C)[C@H](C)CN([C@@H](C)CO)S2(=O)=O,1.47% (inactive)
6,CO[C@@H]1CN(C)C(=O)c2cc(NC(=O)Nc3ccc(Cl)c(Cl)c3)ccc2OC[C@H](C)NC[C@H]1C,2.06% (inactive)
7,CC1CN(C(=O)c2cc3c(=O)n4ccccc4nc3n2C)CC(C)O1 (configuration not stated),-14.9% (inactive)
8,C[C@H](CO)N1C[C@H](C)[C@H](CN(C)C(=O)Nc2cccc3ccccc23)Oc2c(NC(=O)Nc3ccc(C(F)(F)F)cc3)cccc2C1=O,2.92% (inactive)
9,CO[C@@H]1CN(C)C(=O)c2ccc(NC(=O)c3ccc(-c4ccccc4)cc3)cc2OC[C@@H](C)NC[C@@H]1C,-9.52% (inactive)
10,CCCCNC(=O)Nc1nc2ccc(CC)cc2s1,-1.95% (inactive)
11,N#Cc1ccc(-c2ccc3c(c2)[C@@H]2[C@@H](CCN2S(=O)(=O)c2ccccc2F)[C@H](CO)N3)cc1,-1.48% (inactive)
12,CN(C)C(=O)c1ccc(-c2ccc3c(c2)[C@@H]2[C@@H](CCN2C(=O)c2ccc(F)cc2)[C@H](CO)N3C)cc1,-11.7% (inactive)
13,Cn1cnc(S(=O)(=O)N2CCN(c3ccccc3)CC2)c1,-0.126% (inactive)
14,Cc1cccc(NC(=O)Nc2ccc(S(=O)(=O)Nc3onc(C)c3C)cc2)c1,-6.98% (inactive)
15,COc1cccc(CNC(=O)CCc2nnc3ccc(NCCCN4CCCC4=O)nn23)c1,-2.93% (inactive)
16,COCC(=O)Nc1ccc2c(c1)C(=O)N(C)[C@@H]1CC[C@H](CC(=O)NCc3ccccc3Cl)O[C@H]1CO2,1.18% (inactive)
17,N#Cc1ccc(-c2ccc3c(c2)[C@@H]2[C@@H](CCN2S(=O)(=O)c2cccc(F)c2)[C@H](CO)N3)cc1,-4.73% (inactive)
18,COC(=O)c1cn(CC(=O)NCc2ccco2)c2ccccc12,0.072% (inactive)
19,Cc1cccc(N2CCN(S(=O)(=O)c3cn(C)cn3)CC2)c1C,-6.39% (inactive)

row,Structure (SMILES),"activity change, negative = cytotoxicity"
1,O=C(NCCS(=O)(=O)N1CCN(c2ccc(F)cc2)CC1)c1ccc(Br)o1,-7.54% (inactive)
2,OC(CNC1CCCc2ccccc21)COc1c(Cl)cccc1Cl (configuration not stated),-13.4% (inactive)
3,COCC(=O)Nc1ccc2c(c1)C(=O)N(C)[C@H]1CC[C@H](CC(=O)NCc3ccccc3Cl)O[C@H]1CO2,-11.8% (inactive)
4,CCCc1cc(C(=O)OC)c(NC(=O)CCC(=O)O)s1,-7.87% (inactive)
5,COC(=O)C[C@@H]1CC[C@@H]2[C@@H](COc3ccc(NC(=O)Cc4cccs4)cc3C(=O)N2C)O1,6.73% (inactive)
6,CCN1CCN(C(c2ccccc2)c2nnnn2Cc2ccccc2)CC1 (configuration not stated),-9.25% (inactive)
7,O=C(CCC(=O)c1cccs1)NCc1cccnc1,2.94% (inactive)
8,COc1cccc(-c2ccc3c(c2)[C@H]2[C@H](CCN2S(=O)(=O)c2cccc(OC)c2)[C@H](CO)N3)c1,-8.97% (inactive)
9,COC(=O)C[C@H]1CC[C@H]2[C@@H](COc3ccc(NC(=O)Cc4cccs4)cc3C(=O)N2C)O1,4.07% (inactive)
10,Cc1ccc([N+](=O)[O-])cc1NC(=O)CN(C(=O)c1ccccc1Cl)C1CCCCC1,-14% (inactive)
11,C[C@@H]1CN([C@H](C)CO)C(=O)c2cc(-c3ccccc3)cnc2O[C@H]1CN(C)C(=O)c1cccc(F)c1,-3.54% (inactive)
12,C[C@H](O)C#Cc1ccc2c(c1)O[C@H](CN(C)C)[C@H](C)CN([C@H](C)CO)S2(=O)=O,14.7% (inactive)
13,CC(=O)Nc1cccc(-c2ccnc3c2CC(C)(C(=O)Nc2cccc(C(F)(F)F)c2)O3)c1 (configuration not stated),-20% (inactive)
14,C[C@H]1CN([C@@H](C)CO)C(=O)c2cc(-c3ccccc3)cnc2O[C@@H]1CN(C)C(=O)c1cccc(F)c1,-5.97% (inactive)
15,O=C(CSc1nc2ncc(Cl)cc2[nH]1)c1c[nH]c2ccccc12,3.79% (inactive)
16,COCC(=O)Nc1ccc2c(c1)C(=O)N(C)[C@H]1CC[C@H](CC(=O)NCc3ccccc3Cl)O[C@@H]1CO2,-12% [at 23.5 µM] (inactive)
17,Cc1oc2ccc(O)cc2c1C(=O)c1ccc(Br)cc1,-18.2% (inactive)
18,O=C(CCNS(=O)(=O)c1cccc2nonc12)NC1CCCc2ccccc21 (configuration not stated),10.4% (inactive)
